High-throughput results: PubChem BioAssay, The Scripps Research Institute Molecular Screening Center
This is a sample that favours compounds with a hit; in the whole collection about 3.5% have one here.
MITF primary – blocks human microphthalmia-associated transcription factor | AID 1259374 | inhibition, % at 2.6 µM | 0.91% of 650,000 active | AlphaScreen MITF homodimerization, bead proximity signal | O75030; in the data active = inhibition above about 50%;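 also: 0% = vehicle wells with protein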
FBW7 activator – human FBW7 E3 ligase activation, primary screen; Q969H0; AlphaScreen FBW7–phospho-cyclin E peptide binding, activator screen; normalized activity (activation), % at 26.1 µM; 0.13% of 650,000 active; AID 1259310; in the data active = normalized activity above about 1.9%;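 also: purified mutant Fbw7 with reduced substrate affinity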
Target sequence (Q969H0 whole entry, looked up): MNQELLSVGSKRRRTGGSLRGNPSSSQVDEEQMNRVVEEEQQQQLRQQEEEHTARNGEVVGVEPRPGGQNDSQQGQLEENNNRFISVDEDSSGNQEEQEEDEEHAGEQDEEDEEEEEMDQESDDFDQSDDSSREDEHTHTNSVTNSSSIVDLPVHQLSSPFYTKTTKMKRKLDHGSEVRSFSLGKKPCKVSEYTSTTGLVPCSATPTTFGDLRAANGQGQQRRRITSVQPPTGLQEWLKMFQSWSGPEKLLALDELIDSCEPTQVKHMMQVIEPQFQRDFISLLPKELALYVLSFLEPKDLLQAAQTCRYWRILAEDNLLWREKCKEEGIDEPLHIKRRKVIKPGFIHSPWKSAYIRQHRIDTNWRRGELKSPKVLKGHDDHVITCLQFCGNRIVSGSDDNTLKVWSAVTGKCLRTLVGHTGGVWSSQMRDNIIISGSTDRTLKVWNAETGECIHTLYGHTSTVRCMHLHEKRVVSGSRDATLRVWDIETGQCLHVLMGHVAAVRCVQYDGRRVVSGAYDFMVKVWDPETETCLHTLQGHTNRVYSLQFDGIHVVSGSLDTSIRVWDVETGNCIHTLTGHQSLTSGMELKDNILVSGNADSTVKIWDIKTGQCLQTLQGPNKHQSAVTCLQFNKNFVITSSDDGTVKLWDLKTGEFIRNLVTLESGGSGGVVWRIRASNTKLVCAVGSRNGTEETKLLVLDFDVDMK
TEAD-YAP block – TEAD-YAP interaction inhibition; AID 1259422; 1.4% of 640,000 active; inhibition, % at 9.12 µM; HEK-TIYL cells, TEAD-Gal4/YAP UAS-luciferase luminescence; in the data active = inhibition above about 32%;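 also: 0% = median of test compound wells and 100% = reference inhibitor wells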
GPR151 ag – human GPR151 activation; Q8TDV0; PathHunter beta-arrestin GPR151 cells, luminescence; activation, % at 11.2 µM; 1% of 650,000 active; AID 1508602; in the data active = activation above about 4.9%;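 also: 0% = median of compound wells and 100% = cells with positive control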
An asterisk follows results filed as active; ! = a repeat was not active.

For OCCCNc1cc(-c2ccccc2)nc(-c2ccccn2)n1 the results were MITF primary 22, FBW7 activator -1, TEAD-YAP block 78* and GPR151 ag 1.
Screening Cc1ccc(NC(=O)CSc2nnc(-c3ccc(NS(C)(=O)=O)cc3)o2)c(C)c1 returned MITF primary -2, FBW7 activator 0, TEAD-YAP block 10 and GPR151 ag 1.
`COc1ccc(C2(C(=O)NC(C)c3nc(-c4cccnc4)n[nH]3)CCCCC2)cc1` (stereo unspecified) gave MITF primary 1, FBW7 activator 0, TEAD-YAP block 1 and GPR151 ag 0.
For CC1Cc2ccccc2N1C(=O)CNCCN(C)C (stereo unspecified) the results were MITF primary -3, FBW7 activator 0, TEAD-YAP block -7 and GPR151 ag 0.
`COc1ccc(NC(=O)/C(Cl)=C\c2ccccc2)cc1` gave MITF primary 23, FBW7 activator 0, TEAD-YAP block 45* and GPR151 ag -2.
`CCC1=NN2C(=N)/C(=C\c3ccc(SCc4ccco4)o3)C(=O)N=C2S1` gave MITF primary 86*, FBW7 activator -1, TEAD-YAP block -1 and GPR151 ag 0.
`N#C/C(=C(/O)COc1ccccc1)c1nnc2n1CCCCC2` gave MITF primary -5, FBW7 activator 0, TEAD-YAP block 2 and GPR151 ag -1.
Screening CCOc1cc(/C=C2/NC(=O)NC2=O)c(Br)cc1O returned MITF primary -28, FBW7 activator 0, TEAD-YAP block 44* and GPR151 ag 0.
Screening CC(=O)c1ccc(Nc2c(C)n(C)n(-c3ccccc3)c2=O)cc1 returned MITF primary -1, FBW7 activator 0, TEAD-YAP block -2 and GPR151 ag 1.
CCc1ccccc1-n1c(SCC(=O)Nc2nccs2)nnc1-c1cccnc1 was read as MITF primary 6, FBW7 activator 0, TEAD-YAP block 57* and GPR151 ag 0.
COc1ccc(C(=O)Nc2ccc3c4c(cccc24)CC3)cc1 was read as MITF primary 11, FBW7 activator 0, TEAD-YAP block -47 and GPR151 ag 1.
Screening CC1CC(C)CN(c2ncnc3c2cnn3-c2ccccc2)C1 (stereo unspecified) returned MITF primary 8, FBW7 activator 0, TEAD-YAP block -56 and GPR151 ag 2.
For CC(=O)c1cccc(NC(=O)Nc2cccnc2)c1 the results were MITF primary 6, FBW7 activator 0, TEAD-YAP block 33* and GPR151 ag 0.
COc1cc(-c2cnn3ccc(Nc4cc(OC)c(OC)c(OC)c4)nc23)ccc1O was read as MITF primary 7, FBW7 activator 0, TEAD-YAP block 71* and GPR151 ag 2.
`COc1ccc(S(=O)(=O)N2CCCc3ccccc32)cc1` gave MITF primary -8, FBW7 activator 0, TEAD-YAP block 58* and GPR151 ag 0.
`COc1cc(C(=O)NCc2ccc(C(=O)NCCc3ccccc3)cc2)cc(OC)c1OC` gave MITF primary 11, FBW7 activator 0, TEAD-YAP block -5 and GPR151 ag -1.
CCN(CC)c1ccc(/C=N/Nc2ncnc(N)c2[N+](=O)[O-])cc1 was read as MITF primary -13, FBW7 activator -1, TEAD-YAP block 91* and GPR151 ag -9.
Screening COCCCNC(=O)C1CCN(S(=O)(=O)c2ccc(Br)cc2)CC1 returned MITF primary 2, FBW7 activator 0, TEAD-YAP block 10 and GPR151 ag -1.
For O=C(NCC1CCCO1)c1cn(-c2ccc(Cl)cc2)c(=O)c2ccccc12 (stereo unspecified) the results were MITF primary 7, FBW7 activator 0, TEAD-YAP block 5 and GPR151 ag 1.
O=C(Nc1nc2ccccc2[nH]1)c1ccc(F)cc1 was read as MITF primary 7, FBW7 activator 0, TEAD-YAP block 43* and GPR151 ag -8.
`CC(=O)N(C1=C(N(C)C)C(=O)c2ccccc2C1=O)c1cccc(F)c1` gave MITF primary 13, FBW7 activator -1, TEAD-YAP block 95* and GPR151 ag -7.
Screening COc1ccc(CCNc2nc(Nc3ccncc3)nc3nc[nH]c23)cc1 returned MITF primary 2, FBW7 activator 0, TEAD-YAP block 44* and GPR151 ag 0.
Screening Cc1ccnc(NC(c2ccc(C(C)C)cc2)c2ccc3cccnc3c2O)c1 (stereo unspecified) returned MITF primary 4, FBW7 activator 0, TEAD-YAP block 53* and GPR151 ag 0.
